Screening data (PubChem)
Pemphigus Ab inh: human desmoglein-3 autoantibody binding inhibition; 310,000 compounds, 0.48% hits; DSG3-coupled beads, scFv-anti-DSG3-GFP binding, flow cytometry; active compounds read low; P32926; binding (percent of control), % at 10 µM;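 active = binding more than 3 SD below its plate's average and above zero; inconclusive = below that plate limit but binding exactly zero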;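 note: hits lower antibody fragment binding to DSG3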
AI-2 QS mod: modulators of Vibrio harveyi AI-2 quorum sensing system. activity change, % at 7.5 µM. AID 2094. 300,000 compounds, 0.4% hits. Vibrio harveyi JMH597 AI-2 luminescence/OD600 ratio, 9 h; active compounds read low; strain lacks LuxN and CqsS sensors; 0 = neutral-control median; in the data active = activity change below about -75%, passing the limit was not always enough; inconclusive = no clear call, values can overlap the other calls;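 note: luminescence divided by OD600 gain over 9 h not by final OD600 alone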
VLA-4 inh: inhibition in a human VLA-4 binding assay; P13612; VLA-4 expressing cells, ligand binding flow cytometry; inhibition, % (about 7 µM as worked out from the volumes in the protocol); 330,000 compounds, 0.2% hits; in the data active = inhibition above about 50%
NTR1 agonist: activates human neurotensin receptor 1 | 330,000 compounds, 0.17% hits | NTR1-U2OS beta-arrestin-GFP spot imaging, agonist mode | activation, % at 20 µM | AID 493036 | P30989;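 active = activation at or above 40% of the spot to cytoplasm intensity ratio, with at least 20 cells analyzed; inconclusive = wells under 20 cells, flagged as cytotoxic or low count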
Hits are given with their value; i = inactive; ? = inconclusive; nt = no result given. This is a sample that favours compounds with a hit; in the whole collection about 1.1% have one here.

SMILES	Pemphigus Ab inh	AI-2 QS mod	VLA-4 inh	NTR1 agonist
COc1cccc(C(=O)Nc2nnc(-c3ccc(Cl)cc3)o2)c1	i	-87.2	i	i
CO[C@H]1/C=C/O[C@@]2(C)Oc3c(C)c(O)c4c(O)c(c(C=NN5CCN(C)CC5)c(O)c4c3C2=O)NC(=O)/C(C)=C\C=C\[C@H](C)[C@H](O)[C@@H](C)[C@@H](O)[C@@H](C)[C@H](OC(C)=O)[C@@H]1C	i	nt	i	i
Cc1ccc(CSc2nnc(Nc3ccc(C)cc3)s2)cc1	67.1	i	i	i
CCOC(=O)C1(CC2CCCCO2)CCN(C(=O)Nc2ccc(C(=O)OC)cc2)CC1 (stereo unspecified)	i	i	i	i
COc1cccc(/C=N/N(C)C2=NS(=O)(=O)c3ccccc32)c1O	80	i	i	i
O=C(Nc1cccnc1)c1ccc([N+](=O)[O-])s1	i	nt	i	i
Cc1noc(C)c1CSCC(=O)OCC(=O)Nc1ccc(OC(F)(F)F)cc1	i	nt	nt	nt
O=C1Nc2ccccc2/C1=N/N=C/c1ccc(-c2ccc([N+](=O)[O-])cc2)o1	72	i	nt	nt
O=C(Nc1ccc(N2CCN(Cc3ccccc3F)CC2)cc1)c1ccc([N+](=O)[O-])o1	i	i	i	42
COc1ccnc(N2CCN(c3cccc(C(F)(F)F)c3)CC2)c1C#N	79	i	i	i
COC(=O)c1cccc(-n2sc3ccccc3c2=O)c1	37.8	nt	i	i
CC(=O)Nc1ccc(-c2cc(-c3ccccc3)nc(-c3ccccc3)n2)cc1	-15.1	i	i	i
CCN(c1ccccc1)S(=O)(=O)c1ccc(Cl)c(C(=O)NCc2ccco2)c1	i	nt	i	i
CC1(C)CC(=O)C=C(c2ccc(-c3ccc4[nH]ccc4c3)cc2)C1=O	i	nt	nt	nt
Nc1nc(Cl)cc(Oc2ccc([N+](=O)[O-])cc2)n1	55.2	i	i	i
CN(C)S(=O)(=O)NC(=O)C1=C(N2CCCC2)COC1=O	i	nt	i	i
Oc1ccccc1-c1nnc(COc2ccc(Cl)cc2Cl)o1	65.8	i	i	i
CCC(C(=O)OCC(=O)NCc1ccc2c(c1)OCO2)c1ccccc1 (stereo unspecified)	i	nt	i	i
Cn1c(C(=O)N2CCN(c3ccc([N+](=O)[O-])cc3)CC2)cc2c(=O)[nH]c3ccccc3c21	72	i	nt	nt
CCCC(=O)Nc1ccc(S(=O)(=O)N2CCCC2)cc1	i	i	i	i
CC(C)(C)c1ccc(C(=O)N2CCN(CCNC(=O)C(=O)NCc3ccc(Cl)cc3)CC2)cc1	95.8	i	i	i
O=C(O)c1ccc(N/N=C/c2ccc(-c3ccccc3)cc2)cc1	i	i	nt	nt
CCCOc1ccc2c(c1)C(=NN=C(N)N)c1cc(OCCC)ccc1-2	i	i	i	80
CCc1nnc(NC(=O)CSc2ncnc3c2oc2ccccc23)s1	-17.4	i	i	i
O=c1cc(C2CCCCC2)[nH]c(=O)[nH]1	i	nt	nt	nt
SMILES	Pemphigus Ab inh	AI-2 QS mod	VLA-4 inh	NTR1 agonist
O=C(N/N=C/c1ccc(F)cc1)c1cc(-c2ccco2)nc2ccccc12	28	i	i	i
COc1ccc(CNC(=O)Nc2ccc(C)c(C)c2)cc1	i	i	i	i
Cc1cccn2c(=O)c3cc(C(=O)NC4CCCC4)c(=N)n(CCc4ccccc4)c3nc12	i	i	i	i
Cc1cc(S(=O)(=O)Nc2ncnc3sccc23)ccc1F	i	nt	nt	nt
Cc1ccc(S(=O)(=O)N2CC3(O)CN(C(=O)OC(C)C)N(C(=O)OC(C)C)CC3(OC(=O)NCc3ccco3)C2)cc1 (stereo unspecified)	i	nt	nt	nt
CC(C)c1ccc(C(O)P(=O)(OC2CCCCC2)OC2CCCCC2)cc1 (stereo unspecified)	i	i	i	i
Nc1nnn(CC(=O)N/N=C/c2cccc(Cl)c2)n1	77.5	i	i	i
CCOC(=O)Nc1ccc(Cc2ccncc2)cc1	i	i	i	i
COc1ccc(NC(=O)c2ccc3c(c2)S(=O)(=O)c2ccccc2C3=O)cc1	83.1	i	i	i
c1ccc(-c2nnc(-c3c[nH]c4ccccc34)nc2-c2ccccc2)cc1	i	i	i	i
COc1ccc(C(=O)c2sc3nc(-c4ccc(OC)cc4)ccc3c2N)cc1	26.3	i	i	i
CNC(=S)NN=C(C)CCCC(C)=NNC(=S)NC	i	nt	nt	nt
OCCCn1c(C(CO)Nc2nc(-c3ccc(Cl)cc3)cs2)nc2ccccc21 (stereo unspecified)	i	i	i	i
CC1CCCN(S(=O)(=O)c2ccc(S(=O)(=O)N3CCC4(CC3)OCCO4)cc2)C1 (stereo unspecified)	68.1	i	i	i
Cc1ccc(-c2csc(NC(=O)c3ccc([N+](=O)[O-])o3)n2)cc1	i	-158	i	i
c1ccc(CNc2ccc(CNc3ncn[nH]3)cc2)cc1	i	i	i	i
CC(=O)c1cccc(OCC(O)CN2CCN(S(=O)(=O)c3c(F)cccc3F)CC2)c1 (stereo unspecified)	i	i	i	i
O=S(=O)(c1cc(-c2nnc(-c3ccc(Br)cc3)o2)ccc1Br)N1CCCCCC1	74	i	i	i
